# The sample as a whole holds a higher share of hits than the screen did.
# PL biosyn Enam: animal cell phospholipid biosynthesis inhibition, Enamine screen | ZR-82 CHO cells, pyrene fatty acid UV survival, CellTiter Blue; peroxisome-deficient CHO-K1 mutant line; plus DGAT-1, DGAT-2 and ACAT inhibitors | calls only at 10 µM | 20,000 tested, 0.4% active | AID 1347385;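 active = cell survival signal 2 SD away from solvent-only control wells, confirmed on one or two retests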;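 also: 3 h compound exposure then viability read about one day after UV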
# The depositor's hits bear a star; i = inactive; + = active, no number.
SMILES,PL biosyn Enam
CN1c2ccccc2C(C)(C)C12C=Cc1cc([N+](=O)[O-])ccc1O2 (stereo not drawn),i
Cn1cccc1/C=C/C(=O)Oc1ccc2ccc(=O)oc2c1,i
CN1/C(=C\C=Nc2ccccc2N)C(C)(C)c2ccccc21,+
CC(C)N=c1scc(-c2ccc(Cl)c(Cl)c2)n1/N=C/c1ccc2c(c1)OCCO2,i
Cc1nn(-c2ccccc2)c(N)c1N=Nc1ccccc1OC(F)F,+
N=C(N)N=Nc1c(O)[nH]c2ccccc12,i
Oc1c(Br)cc(/C=C/c2nc3ccccc3s2)cc1Br,i
O=C1N(c2ccc3c(c2)OCO3)C(c2ccc(Cl)cc2)C1(F)F (stereo not drawn),i
CCN(CC)S(=O)(=O)c1ccc(N=Nc2c(O)[nH]c3c(C)cc(C)cc23)nc1,i
CN1/C(=C2\C=NN(c3ccccc3)P2(=O)Nc2ccc([N+](=O)[O-])cc2)C(C)(C)c2ccccc21 (stereo not drawn),+
Nc1[nH]c(=O)[nH]c(=O)c1N=Nc1ccc2c(c1)OCCO2,i
O=[N+]([O-])c1ccc(N2CCNCC2)cc1NC1C2CC3CC(C2)CC1C3 (stereo not drawn),+
NC(=O)NC(=O)CSc1nc(N)cc(=O)[nH]1,i
O=C(OCc1nc(-c2cccs2)no1)C1CC2CCCC(C1)C2=O (stereo not drawn),i
Cc1sc2ncnc(NC3CCC(O)CC3)c2c1C (stereo not drawn),i
Cc1nc(N2CCCCC2)c2c3c(sc2n1)CCC3,i
CCCCN(CCCC)[P+](Nc1n[nH]c(=O)[nH]c1=O)(N(CCCC)CCCC)N(CCCC)CCCC,+
O=S(=O)(N/N=C/c1c[nH]c2ccccc12)c1ccc(Br)cc1,i
COCCNC(=S)N/N=C/c1cccs1,i
CCOC(=O)c1c(C)[nH]c(C(=O)COC(=O)c2ccc(C)s2)c1C,i
O=[N+]([O-])c1ccc(/C=N/Nc2ccc(C(F)(F)F)cc2[N+](=O)[O-])o1,i
Cc1cc(CSc2nnc(-c3ccc(C(C)(C)C)cc3)o2)no1,i
O=C1Nc2ccccc2/C1=N\N=C\C1=C(N2CCOCC2)C(=C\c2ccccc2)/CC1,+
CN1/C(=C\P(=Nc2cccc3ccccc23)(Oc2cccc3ccccc23)c2ccccc2)C(C)(C)c2ccccc21 (stereo not drawn),i
C(=C(c1nc2ccccc2s1)c1nc2ccccc2s1)c1ccncc1,i
SMILES,PL biosyn Enam
CN1/C(=C2\C=NN(c3ccccc3)P2(=S)OCC2CCCO2)C(C)(C)c2ccccc21 (stereo not drawn),i
OCCCNc1ncnc2sccc12,i
O=[N+]([O-])c1ccc2[nH]c(O)c(N=Nc3ncnc4c3cnn4-c3ccccc3)c2c1,i
Fc1ccc(NC(=S)Nc2ccc(Cl)c(C(F)(F)F)c2)cc1Cl,i
C=CCn1sc(N)c(C(=O)OCC)c1=S,+
Cc1cc(C(C)(C)C)cc(C)c1C[n+]1ccc2ccccc2c1,+
COc1cccc(C(N)P(=O)(O)O)c1 (stereo not drawn),i
Cn1c(SCc2cc(Cl)c3c(c2)OCCO3)nnc1-c1ccco1,i
S=C(NNc1ccnc2cc(Cl)ccc12)NC1CCCCC1,i
Nc1c(S(=O)(=O)c2cc(Br)ccc2Br)c2nc3ccccc3nc2n1CCc1ccccc1,i
CCOC(=O)c1sc2nc(/C=C/c3ccc(C)s3)[nH]c(=O)c2c1C,i
FC(F)(F)c1cc(NC(=S)Nc2ccc(Cl)c(Cl)c2)ccc1Cl,+
Cc1ccc(-c2[nH]c(=S)[nH]c2-c2ccc(C)cc2)cc1,i
O=c1c2ccc(Cl)cc2[nH]c(=S)n1CC1CCCO1 (stereo not drawn),i
Cc1n[nH]c(C)c1SCC(=O)OCC(=O)N(C(C)C)C(C)C,i
Cc1nc2ncnn2c(C)c1CCC(=O)Nc1sc2c(c1C(N)=O)CCC2,i
Cc1cc(C(C)(C)C)cc(C)c1CSc1ncnc2ccccc12,i
CCOC(=O)CN1C(=O)S/C(=C\c2ccc(Br)o2)C1=O,i
S=c1[nH]nc(-c2cccnc2)n1/N=C/c1ccc(Br)cc1,i
C/C(=N\NS(=O)(=O)c1ccc(C)cc1)c1ccc2c(c1)OCCO2,i
CC(Nc1cc(N2CCNCC2)ccc1[N+](=O)[O-])C12CC3CC(CC(C3)C1)C2 (stereo not drawn),+
COc1ccc(OC)c(N=Nc2c(C)nn(-c3ccccc3)c2N)c1,i
FC(F)n1c(=S)n(C(F)F)c2ccccc21,i
Cc1ccc(NP(=O)(/C=C2\N(C)c3ccccc3C2(C)C)c2ccccc2)cc1C (stereo not drawn),i
O=S1(=O)CCC(Cc2nc3ccccc3n2CN2CCCC2c2cccs2)C1 (stereo not drawn),i
O=S(=O)(Nc1ccc2c(c1)OCCO2)c1ccc2c(c1)CCCC2,i

# Screening data: PubChem BioAssay, Zoeller Lab, School of Medicine, Boston University
